From PubChem BioAssay (NCATS)
Records with an inconclusive call do not appear. Where a call stands in place of a potency, no number is given. Calls of active or inactive are those of the source. Calls follow the shape of the dose curve; as a rule, active = well fitted cell-killing curve with a large enough effect; inconclusive = small, poorly fitted or top-dose-only effect; inactive = no such curve, though single readings can be large or run the other way.

assay: qHTS of pediatric cancer cell lines to identify multiple opportunities for drug repurposing: Primary screen for Saos-2 cells (AID 1347097); conditions: Saos-2 viability, CellTiter-Glo ATP luminescence, 48 h; series mostly up to 46 µM; also: nearly all actives have a fitted effect of over 40% in size
Summary of the method: (§1)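 ATP-based luminescence (CellTiter-Glo) quantifies viability after a 48-hour exposure. Compounds are dosed across 8 or 11 final concentrations; DMSO and 2.3 µM bortezomib serve as controls.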
Potency is read from the fitted curve at half-maximal effect.

Structure (SMILES)	Potency
O=C(O)c1ccc(S(=O)(=O)N(Cl)Cl)cc1	inactive
CC(C)(C)NC[C@H](O)COc1cccc2c1CCCC2=O	inactive
COc1cc(C(=S)N2CCOCC2)ccc1O	inactive
CCN1/C(=C/C=C/c2sc3ccccc3[n+]2CC)Sc2ccccc21	0.92 µM (active)
CC(=O)OC[C@H]1O[C@@H](n2ncc(=O)[nH]c2=O)[C@H](OC(C)=O)[C@@H]1OC(C)=O	4.22 µM (active)
O=C1C(CCS(=O)c2ccccc2)C(=O)N(c2ccccc2)N1c1ccccc1 (configuration not stated)	inactive
CCCCNc1ccc(C(=O)OCCOCCOCCOCCOCCOCCOCCOCCOCCOC)cc1	inactive
O[C@@H](c1cc(C(F)(F)F)nc2c(C(F)(F)F)cccc12)[C@H]1CCCCN1	21.1 µM (active)
CC[N+](C)(CC)CCOC(=O)C(O)(c1ccccc1)C1CCCCC1 (configuration not stated)	inactive
C/C=C/C=N/NC(=O)c1ccncc1	inactive
CCCCCCCCCCCCCCC[C@H](O)[C@@H](N)CO	inactive
COc1cc(NS(=O)(=O)c2ccc(N)cc2)ncn1	inactive
O=C(Nc1cccc(C2=NCCN2)c1)Nc1cccc(C2=NCCN2)c1	inactive
CCN(CC)CCOc1ccc2c(c1)C(=O)c1cc(OCCN(CC)CC)ccc1-2	inactive
Nc1nc(N)c(-c2ccccc2)s1	inactive
COC(=O)C(c1ccccc1Cl)N1CCc2sccc2C1 (configuration not stated)	inactive
CCCCCCCCCCCCCC[N+](C)(C)Cc1ccccc1	23.7 µM (active)
Cc1cccc(C)c1NC(=O)c1ccccc1C(=O)O	inactive

Structure (SMILES)	Potency
COc1ccccc1N1CCN(CCCCNC(=O)c2ccc(-c3ccc(C(C)=O)cc3)cc2)CC1	inactive
CC(=O)O[C@]1(C(C)=O)CC[C@H]2[C@@H]3C=C(Cl)C4=CC(=O)CC[C@]4(C)[C@H]3CC[C@@]21C	inactive
O=C(O)CCc1nc2ccccc2[nH]1	inactive
Oc1ccc(Cl)cc1Cc1cc(Cl)ccc1O	8.41 µM (active)
NCCNc1cccc2ccccc12	inactive
CCCN(CCC)S(=O)(=O)c1ccc(C(=O)O)cc1	inactive
CC(=O)O[C@]1(C(C)=O)CC[C@H]2[C@@H]3C=C(C)C4=CC(=O)CC[C@]4(C)[C@H]3CC[C@@]21C	inactive
O=C1c2cccc3c2[C@H](CCC3)CN1[C@@H]1CN2CCC1CC2	inactive
O=C(CCCN1CC=C(n2c(=O)[nH]c3ccccc32)CC1)c1ccc(F)cc1	inactive
NC(=S)N/N=C/c1cccnc1	inactive
O=[N+]([O-])c1ccc(/C=N\O)o1	inactive
Cn1c(=O)c2[nH]c(Br)nc2n(C)c1=O	inactive
CC[C@H](c1ccc(O)cc1)[C@@H](CC)c1ccc(O)cc1	23.7 µM (active)
CCN1CCCC(OC(=O)C(c2ccccc2)c2ccccc2)C1 (configuration not stated)	inactive
CCOc1ccc(NC(C)=O)cc1	inactive
CCCCCCCCNC(C)C(O)c1ccc(SC(C)C)cc1 (configuration not stated)	23.7 µM (active)
COc1ccc(C(=O)c2ccccc2)c(O)c1	inactive
CCOc1ccccc1C(N)=O	inactive

assay: qHTS of pediatric cancer cell lines to identify multiple opportunities for drug repurposing: Primary screen for SK-N-SH cells (AID 1347098); conditions: SK-N-SH viability, CellTiter-Glo luminescence, 48 h; series mostly up to 57 µM; also: nearly all actives have a fitted effect of over 65% in size
Summary of the method: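 Cells (500-1,000/well) rested 5 h, then received compounds for 48 h; metabolically active cells were measured by CellTiter-Glo luminescence. Final concentrations spanned up to 46 µM (MIPE, 11-point) or 0.59 nM-46 µM (NPC, 8-point) in primary screens, 11-point in follow-ups.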

Structure (SMILES)	Potency
CCN1/C(=C/C=C/c2sc3ccccc3[n+]2CC)Sc2ccccc21	1.89 µM (active)
CC(=O)OC[C@H]1O[C@@H](n2ncc(=O)[nH]c2=O)[C@H](OC(C)=O)[C@@H]1OC(C)=O	inactive
CCCCNc1ccc(C(=O)OCCOCCOCCOCCOCCOCCOCCOCCOCCOC)cc1	inactive
O[C@@H](c1cc(C(F)(F)F)nc2c(C(F)(F)F)cccc12)[C@H]1CCCCN1	30.7 µM (active)
C/C=C/C=N/NC(=O)c1ccncc1	inactive
CCCCCCCCCCCCCCC[C@H](O)[C@@H](N)CO	inactive
O=C(Nc1cccc(C2=NCCN2)c1)Nc1cccc(C2=NCCN2)c1	inactive
CCN(CC)CCOc1ccc2c(c1)C(=O)c1cc(OCCN(CC)CC)ccc1-2	34.4 µM (active)
COC(=O)C(c1ccccc1Cl)N1CCc2sccc2C1 (configuration not stated)	inactive
CCCCCCCCCCCCCC[N+](C)(C)Cc1ccccc1	30.7 µM (active)
CC(=O)O[C@]1(C(C)=O)CC[C@H]2[C@@H]3C=C(Cl)C4=CC(=O)CC[C@]4(C)[C@H]3CC[C@@]21C	inactive
Oc1ccc(Cl)cc1Cc1cc(Cl)ccc1O	17.2 µM (active)
CC(=O)O[C@]1(C(C)=O)CC[C@H]2[C@@H]3C=C(C)C4=CC(=O)CC[C@]4(C)[C@H]3CC[C@@]21C	inactive
O=C1c2cccc3c2[C@H](CCC3)CN1[C@@H]1CN2CCC1CC2	inactive
O=C(CCCN1CC=C(n2c(=O)[nH]c3ccccc32)CC1)c1ccc(F)cc1	inactive
O=[N+]([O-])c1ccc(/C=N\O)o1	inactive
CC[C@H](c1ccc(O)cc1)[C@@H](CC)c1ccc(O)cc1	19.4 µM (active)
CCCCCCCCNC(C)C(O)c1ccc(SC(C)C)cc1 (configuration not stated)	15.4 µM (active)
CCOc1ccccc1C(N)=O	30.7 µM (active)

assay: qHTS of pediatric cancer cell lines to identify multiple opportunities for drug repurposing: Primary screen for NB1643 cells (AID 1347099); conditions: NB1643 neuroblastoma viability, CellTiter-Glo luminescence, 48 h; series mostly up to 46 µM; also: nearly all actives have a fitted effect of over 50% in size
Summary of the method: as §1

Structure (SMILES)	Potency
O=C(O)c1ccc(S(=O)(=O)N(Cl)Cl)cc1	inactive
CC(C)(C)NC[C@H](O)COc1cccc2c1CCCC2=O	inactive
COc1cc(C(=S)N2CCOCC2)ccc1O	inactive
CCN1/C(=C/C=C/c2sc3ccccc3[n+]2CC)Sc2ccccc21	2.91 µM (active)
O=C1C(CCS(=O)c2ccccc2)C(=O)N(c2ccccc2)N1c1ccccc1 (configuration not stated)	inactive
CCCCNc1ccc(C(=O)OCCOCCOCCOCCOCCOCCOCCOCCOCCOC)cc1	inactive
CC[N+](C)(CC)CCOC(=O)C(O)(c1ccccc1)C1CCCCC1 (configuration not stated)	inactive
CCCCCCCCCCCCCCC[C@H](O)[C@@H](N)CO	inactive
COc1cc(NS(=O)(=O)c2ccc(N)cc2)ncn1	inactive
O=C(Nc1cccc(C2=NCCN2)c1)Nc1cccc(C2=NCCN2)c1	inactive
Nc1nc(N)c(-c2ccccc2)s1	inactive
COC(=O)C(c1ccccc1Cl)N1CCc2sccc2C1 (configuration not stated)	inactive
Cc1cccc(C)c1NC(=O)c1ccccc1C(=O)O	inactive
COc1ccccc1N1CCN(CCCCNC(=O)c2ccc(-c3ccc(C(C)=O)cc3)cc2)CC1	inactive
CC(=O)O[C@]1(C(C)=O)CC[C@H]2[C@@H]3C=C(Cl)C4=CC(=O)CC[C@]4(C)[C@H]3CC[C@@]21C	inactive
O=C(O)CCc1nc2ccccc2[nH]1	inactive
Oc1ccc(Cl)cc1Cc1cc(Cl)ccc1O	9.44 µM (active)
NCCNc1cccc2ccccc12	inactive
CCCN(CCC)S(=O)(=O)c1ccc(C(=O)O)cc1	inactive
CC(=O)O[C@]1(C(C)=O)CC[C@H]2[C@@H]3C=C(C)C4=CC(=O)CC[C@]4(C)[C@H]3CC[C@@]21C	inactive
O=C1c2cccc3c2[C@H](CCC3)CN1[C@@H]1CN2CCC1CC2	inactive
O=C(CCCN1CC=C(n2c(=O)[nH]c3ccccc32)CC1)c1ccc(F)cc1	26.6 µM (active)
NC(=S)N/N=C/c1cccnc1	inactive
Cn1c(=O)c2[nH]c(Br)nc2n(C)c1=O	inactive
CCN1CCCC(OC(=O)C(c2ccccc2)c2ccccc2)C1 (configuration not stated)	inactive
CCOc1ccc(NC(C)=O)cc1	inactive
COc1ccc(C(=O)c2ccccc2)c(O)c1	inactive
